Assay outcomes as filed in PubChem BioAssay.
This is a sample that favours compounds with a hit; in the whole collection about 2.8% have one here.
SENP6 block – blocks the human protease SENP6 | Q9GZR1 | Recombinant SENP6 catalytic domain, aminoluciferin luminescence | inhibition, % at 10 µM | 330,000 tested, 1.8% active | AID 2599;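 active = inhibition above about 50% at the single tested dose, limit read from the data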;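 note: plate controls were DMSO wells with enzyme for no effect and DMSO wells lacking enzyme for full effect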
SENP8 block-1 – inhibitors of human SENP8 protease; Q96LD8; recombinant SENP8, Nedd8 substrate fluorescence; inhibition, % at 20 µM; 360,000 tested, 0.64% active; in the data active = inhibition mostly above about 40%, no sharp cut-off; inactive = mostly below about 27%
Target sequence (Q96LD8 whole entry, looked up): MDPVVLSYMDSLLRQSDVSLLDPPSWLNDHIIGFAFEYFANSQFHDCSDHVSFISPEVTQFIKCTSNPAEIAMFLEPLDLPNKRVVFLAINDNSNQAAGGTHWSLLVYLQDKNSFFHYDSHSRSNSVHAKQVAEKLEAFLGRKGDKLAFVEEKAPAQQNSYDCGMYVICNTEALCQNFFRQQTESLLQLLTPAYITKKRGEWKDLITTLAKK
HSP90 inh – blocks HSP90-mediated luciferase refolding in reticulocyte lysate; Rabbit reticulocyte lysate, luciferase refolding luminescence, 3 h; inhibition, % at 5.6 µM; 290,000 tested, 0.91% active; AID 1789;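 active = inhibition above the screen-wide mean plus 3 SD, computed separately per campaign, cut at about 16% in these data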;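 note: 0% = DMSO wells and 100% = 60 µM geldanamycin wells; inhibitors lower the luminescence because luciferase stays unfolded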
SENP8 block-2 – SENP8 protease inhibition; Q96LD8; AID 2540; purified SENP8, Z-RLRGG-aminoluciferin cleavage, luminescence; 330,000 tested, 1.2% active; inhibition, % at 10 µM; in the data active = inhibition above about 50%
SENP7 block – blocks the human protease SENP7 | Q9BQF6 | recombinant SENP7, Z-RLRGG-aminoluciferin luminescence, 40 min | inhibition, % at 5 µM | 330,000 tested, 1.5% active | AID 434973;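 active = inhibition above about 50% at the single test dose, limit read from the data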;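 note: plate controls were DMSO with enzyme for no effect and no enzyme buffer wells for full effect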
HSP90 inh confirm – confirmation of HSP90 inhibitors. rabbit reticulocyte lysate, luciferase refolding luminescence, 3 h. 2,300 tested, 64% active. inhibition, % at 5.9 µM. shares compounds with HSP90 inh; in the data active = inhibition above about 18%;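 note: 0% = vehicle wells and 100% = reference inhibitor wells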
FLuc counter – blocks native firefly luciferase in HSP90 counter-screen; shares compounds with HSP90 inh; purified native firefly luciferase, luminescence; inhibition, % at 5.9 µM; 2,300 tested, 48% active; AID 1847;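 active = inhibition above the mean inhibition of all tested sample wells plus 3 SD, cut at about 10% in these data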;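 note: 0% = DMSO with luciferase and 100% = wells lacking luciferase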
SENP8 conf – confirmation of human SENP8 protease inhibitors. AID 488912. Recombinant SENP8, Z-RLRGG-aminoluciferin luminescence, 60 min. shares compounds with SENP7 block. inhibition, % at 12.5 µM. 6,200 tested, 40% active;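 active = mean inhibition across replicates above about 50%, limit read from the data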
SENP6 confirm – confirmation of human SENP6 protease inhibitors. shares compounds with SENP7 block. recombinant SENP6, Z-RLRGG-aminoluciferin luminescence. inhibition, % at 12.5 µM. 6,200 tested, 58% active. AID 488915
SENP7 conf – human SENP7 inhibition, confirmed; shares compounds with SENP7 block; 6,200 tested, 69% active; inhibition, % at 12.5 µM; AID 488917; recombinant SENP7, Z-RLRGG-aminoluciferin luminescence, 40 min
Casp3 SENP sel – selectivity test for SENP inhibitors: human caspase-3 inhibition. AID 488918. purified caspase-3, Z-DEVD-aminoluciferin luminescence, 60 min. shares compounds with SENP7 block. 6,200 tested, 60% active. inhibition, % at 12.5 µM;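 active = mean inhibition above about 50%, limit read from the data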;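 note: plate controls were enzyme with DMSO for no effect and wells without caspase-3 for full effect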
Target sequence (P42574 28-227 limits assumed): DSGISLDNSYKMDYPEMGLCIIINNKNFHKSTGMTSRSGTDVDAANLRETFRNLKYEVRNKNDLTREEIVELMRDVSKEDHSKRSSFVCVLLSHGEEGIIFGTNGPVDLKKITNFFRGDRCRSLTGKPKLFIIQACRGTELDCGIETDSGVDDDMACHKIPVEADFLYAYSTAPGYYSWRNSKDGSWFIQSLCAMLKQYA
Luc interf – luminescence interference (SENP counter-screen); inhibition, % at 12.5 µM; Pre-incubated SENP8/Z-RLRGG-aminoluciferin, luciferase luminescence interference; 6,200 tested, 39% active; shares compounds with SENP7 block; AID 488919;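 active = mean inhibition above about 50% when retested at one dose, limit read from the data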;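 note: plate controls were DMSO wells with completed reaction for no effect and substrate without enzyme for full effect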
Active calls of the source: *; · = not tested or not shown.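 Rule for the calls, unless noted: active = mean inhibition above about 50% in the one-dose retest (limit read from the data); inactive = the rest.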

SMILES	SENP6 block	SENP8 block-1	HSP90 inh	SENP8 block-2	SENP7 block	HSP90 inh confirm	FLuc counter	SENP8 conf	SENP6 confirm	SENP7 conf	Casp3 SENP sel	Luc interf
COc1ccc(/C=N/Nc2ccc(C(=O)O)cc2)cc1Br	95*	-330	60*	97*	100*	76*	76*	99*	100*	102*	98*	98*
N/C(=N\OC(=O)CC1CCCCC1)c1cccc(Br)c1	37	6	-2	12	22	·	·	·	·	·	·	·
c1ccc2nc(-c3ccc(N4CCOCC4)cc3)ccc2c1	93*	-281	27*	81*	97*	80*	71*	66*	80*	93*	76*	39
O=C(O)c1ccc(OS(=O)(=O)c2cccc(C(F)(F)F)c2)cc1	-21	-8	·	-6	-2	·	·	·	·	·	·	·
CCOc1ccc(Nc2ncnc3ccc([N+](=O)[O-])cc23)cc1	2	18	3	2	13	·	·	·	·	·	·	·
CCCc1ccc(OCc2ccc(C(=O)O)o2)c(OC)c1	75*	8	81*	69*	54*	82*	41*	74*	73*	92*	15	83*
Nc1ccc2nc(-c3ccccc3)sc2c1	98*	-289	37*	96*	98*	72*	68*	98*	100*	103*	98*	97*
C1CN(CC2CCN(c3nc4nonc4nc3N3CCSCC3)CC2)CCO1	-11	9	3	-3	7	·	·	·	·	·	·	·
CC(=O)NC(=S)Nc1ccc(-c2nc3ccc(C)cc3s2)cc1	3	-290	0	-10	12	·	·	·	·	·	·	·
Cc1ccc(NC(=O)c2ccc3c(=O)n4c(nc3c2)CCCCC4)cc1F	-12	-9	1	4	3	·	·	·	·	·	·	·
CCCCNC1=CC(=O)C(=O)c2ccccc21	93*	85*	24*	86*	81*	19*	-3	61*	87*	74*	91*	5
Cc1ccc(C(=O)O)cc1-c1ccc(/C=C2\SC(=O)N(CC(=O)Nc3ccccc3)C2=O)o1	3	-321	6	4	-6	·	·	·	·	·	·	·
c1ccc(CSc2nnnn2-c2ccc3c(c2)OCCO3)nc1	-9	7	2	-8	0	·	·	·	·	·	·	·
CCCCCOc1ccc(CSc2ncn[nH]2)cc1	65*	-17	0	50	16	·	·	71*	68*	86*	25	74*
O=C(Nc1ccc2c(c1)CCC2)c1ccc(Br)o1	90*	24	5	79*	89*	·	·	88*	87*	99*	86*	87*
COc1cc(NC(=O)Cn2nc(-c3ccc(F)cc3)ccc2=O)ccc1-n1cnnn1	-14	6	1	-2	-4	·	·	·	·	·	·	·
Cc1ccc(C=C2C=C(c3ccccc3)OC2=O)cc1	·	-25	·	·	·	·	·	·	·	·	·	·
COc1ccc(C(=O)c2coc(-c3ccccc3C(=O)O)c2C(=O)O)cc1	-12	5	0	-2	3	·	·	·	·	·	·	·
O=C(O)c1ccc(N/N=C/c2cn(Cc3ccc(F)cc3)c3ccccc23)cc1	52*	-431	40*	61*	23	39*	25*	7	72*	75*	8	12
Cc1cccc(-c2noc(C3CCCCC3)n2)c1	63*	15	65*	21	50	6	-12	11	26	75*	22	10
Cc1cccc2cc(-c3nc4ccc(C(=O)O)cc4[nH]3)c(=O)oc12	88*	-282	21*	86*	86*	9	21*	94*	94*	100*	98*	56*
OC(c1ccccc1)C(O)c1ccccc1 (stereo unspecified)	-13	26	·	-4	0	·	·	·	·	·	·	·
COc1ccc(/C=C2\SC(=S)N(CCC(=O)Nc3ccc(O)cc3)C2=O)cc1	-3	17	1	9	-6	·	·	·	·	·	·	·
CCOC(=O)c1cc(-c2ccccc2)sc1NC(=O)CSc1nncs1	-9	-23	7	1	-5	·	·	·	·	·	·	·
N/C(=N\N=C\c1ccc2c(c1)OCO2)c1nonc1N	95*	16	21*	95*	98*	54*	37*	95*	96*	101*	96*	64*
SMILES	SENP6 block	SENP8 block-1	HSP90 inh	SENP8 block-2	SENP7 block	HSP90 inh confirm	FLuc counter	SENP8 conf	SENP6 confirm	SENP7 conf	Casp3 SENP sel	Luc interf
CC(=O)Nc1ccc(NC(=O)c2ccc(-c3ccccc3Cl)o2)cc1	-19	-55	·	-21	-9	·	·	·	·	·	·	·
Cc1ccc(-c2nc(-c3ccccn3)no2)cc1[N+](=O)[O-]	92*	12	30*	85*	88*	58*	52*	63*	83*	88*	85*	23
O=C(O)Cc1ccc(-c2ccccc2-c2ccccc2)cc1	-14	12	3	8	3	·	·	·	·	·	·	·
O=C1NC(c2ccc(Br)cc2)Nc2sc3c(c21)CCC3 (stereo unspecified)	-6	-237	-1	0	5	·	·	·	·	·	·	·
Cc1cc(Nc2ccc3c(c2)OCCO3)c2cccc(C)c2n1	-16	-48	-2	2	5	·	·	·	·	·	·	·
O=C(/C=C/c1ccccc1)Nc1ccc2c(c1)OCCO2	74*	11	32*	67*	75*	51*	48*	74*	71*	88*	65*	75*
CC(C)(C)c1ccc(C(=O)NCCOc2ccccc2F)cc1	74*	14	63*	59*	72*	80*	78*	5	69*	90*	52*	47
O=[N+]([O-])c1ccc(-c2cnc3ccccc3n2)cc1	19	4	0	33	31	·	·	·	·	·	·	·
COc1ccc(-c2cc(C(=O)Nc3cccnc3)no2)cc1OC	-12	-53	-2	-10	-18	·	·	·	·	·	·	·
O=C(/C=C/c1cccs1)c1ccc(N2CCOCC2)cc1	84*	-1	31*	72*	87*	58*	69*	38	82*	93*	38	24
Clc1cccc(-c2nc(-c3ccccn3)no2)c1	96*	15	57*	92*	98*	82*	76*	97*	98*	102*	97*	97*
